# Records with an inconclusive call do not appear. Entries that show only a call come without a potency. Activity calls are given as the source filed them. Calls come from the whole dose curve; as a rule, active = well fitted inhibition curve with a large enough effect; inconclusive = small, poorly fitted or top-dose-only effect; inactive = flat fitted curve, though single readings scatter.
# Target: Calcium and integrin-binding protein 1 (Homo sapiens) (UniProt Q99828)
# Assay: Primary qHTS for Identification of Calcium Integrin Binding Protein 1 (CIB1) Competitor (AID 1508620);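 note: GST tagged CIB1 binding a fluorescein labelled alphaIIb integrin peptide tracer; top concentration of the series differs between compounds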
# Conditions: CIB1-GST / FITC-alphaIIb peptide fluorescence polarization; series mostly up to 114 µM
# Method in brief: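 Fluorescence polarization competition: CIB1-GST (1 uM final) preincubated with compound 15 min at room temperature, then FITC-labeled alphaIIb peptide (100 nM final) added for another 15 min. Polarization read at Ex 480/Em 540.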
# Chain of Calcium and integrin-binding protein 1 (Homo sapiens) (Q99828 whole entry, looked up): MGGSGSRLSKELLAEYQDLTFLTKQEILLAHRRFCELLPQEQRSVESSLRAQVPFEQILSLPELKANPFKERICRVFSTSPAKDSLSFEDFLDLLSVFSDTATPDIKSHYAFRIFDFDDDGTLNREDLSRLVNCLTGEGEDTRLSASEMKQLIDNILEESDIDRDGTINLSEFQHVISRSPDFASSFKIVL
row,Structure (SMILES),Potency
1,CS(=O)(=O)c1ccc(C(=O)OCC(=O)N2CCN(Cc3ccccc3)CC2)cc1[N+](=O)[O-],inactive
2,COc1ccc(OC)c(C2=Nn3c(nnc3-c3cccc(OC)c3OC)SC2)c1,inactive
3,O=C(CNC(=O)c1ccncc1)OC(C(=O)Nc1cc(C(F)(F)F)ccc1Cl)c1ccccc1 (stereo not given),inactive
4,O=S1(=O)N=C(Sc2cccc3cccnc23)c2ccccc21,inactive
5,COc1ccc(CN(Cc2ccccc2)C(=O)c2ccccc2N)cc1COc1ccc(NC(C)=O)cc1,inactive
